# Source: article PMC5540273 (PLoS ONE, 2017)
# System: NEK7
# Conditions: concentration: 1 μM, replicates: in singlicate; n = 1
# 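Note: KINOMEscan kinase panel screen.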
row,SMILES,%Inh [%]
1,Cc1cccc(-c2nc(-c3ccc(S(C)(=O)=O)cc3)sc2-c2ccncc2)c1,0
2,Nc1nc(-c2ccc3c(N)n[nH]c3c2)cc(N2CCCC2)n1 [GSK2227430],0
3,NCC(NC(=O)c1cc(-c2cn[nH]c2)c(-c2ccnc3[nH]ccc23)s1)c1ccccc1.O=C(O)C(F)(F)F.O=C(O)C(F)(F)F (centres unmarked) [GSK1325775],0
4,Cc1c(Cn2c(C)nn3c(=O)cc(N4CCOC(C)C4)nc23)cccc1C(F)(F)F (centres unmarked) [GSK2344444],1
5,O=C(Nc1cccc(-c2nn3ncccc3c2-c2ccnc(Nc3cccc(C(F)(F)F)c3)n2)c1)c1c(F)cccc1F [GSK299495],0
6,N#Cc1c(N2CCOCC2)sc(-c2ccn[nH]2)c1-c1ccc(Cl)cc1,0
7,CCc1nc(-c2cccc(C)c2)c(-c2ccnc(NCc3ccccc3)c2)s1,0
8,Nc1nccc(-c2c(-c3ccc(F)cc3)ncn2C2CCN(CC(F)(F)F)CC2)n1 [SB-236560],0
9,CC(=O)Nc1ccc(COc2ccc(Nc3ccnc4cc(-c5ccccn5)ccc34)cc2)cc1.Cl [GW440148],0
10,O=C(NCCCN1CCOCC1)c1cccc(Nc2nccc(Nc3ccc(Oc4ccccc4)cc3)n2)c1 [GW663929],28
11,COc1cc2c(cc1OCCN1CCN(C)CC1)ncc1c3ccc(C#N)cc3[nH]c21,0
12,COc1ccc(Nc2ncc(C#N)c(Nc3ccccc3C(N)=O)n2)cc1N1CCN(C)CC1.Cl [GSK1558669],97.4
13,Cn1ccc2ncnc(Oc3ccc(NC(=O)Nc4ccncc4)c(Cl)c3)c21,0
14,COc1cc2c(cc1OC[C@@H](O)CO)ncc1c3ccc(C#N)cc3[nH]c21,0
15,Cc1cn2c(=O)cc(N3CCOCC3)nc2n1Cc1cccc(Cl)c1Cl [GSK2334006],0
16,Cn1cc(-c2ccc3c(c2)CCN3C(=O)Cc2ccccc2Cl)c2c(N)ncnc21 [GSK2608885],17
17,NS(=O)(=O)c1cccc(-c2ccc3nccc(-c4cccc(S(N)(=O)=O)c4)c3c2)c1 [GW867253],0
18,Cl.Oc1cccc(Nc2ccnc3cc(-c4ccncc4)ccc23)c1 [GW494601],0

row,SMILES,%Inh [%]
1,[2H]C([2H])(c1cccc(C(F)(F)F)c1C)n1ccn2c(=O)nc(N3CCOCC3)cc12 [GSK2336394],0
2,Cl.Nc1ncnc2occ(-c3ccc(NC(=O)Nc4cc(C(F)(F)F)ccc4F)cc3)c12 [SB-707548],0
3,O=C1NC(=O)C(N2CCc3ccccc32)=C1c1cccc(Cl)c1 [SB-408010],0
4,C[C@@H](Oc1cc(-n2cnc3ccc(NC(=O)NC(C)(C)C)cc32)sc1C(N)=O)c1ccccc1Cl [GSK346294],4
5,O=c1cc(N2CCOCC2)nc2n(Cc3cccc(Cl)c3Cl)c(C3CC3)nn12 [GSK2358994],21
6,CSc1ccc(-c2cc3ncnc(SCC(=O)O)c3s2)cc1,8
7,c1ccc(-c2n[nH]cc2-c2ccnc3ccccc23)nc1 [GW271431],0
8,O=C(NCCNc1ccnc(Nc2ccc(F)cc2)n1)c1cc2ccccc2s1 [GSK1379874],0
9,Fc1ccc(-c2ncn(CCCN3CCOCC3)c2-c2cccnc2)cc1 [SB-211743],0
10,Cc1ccc(NC(=O)c2ccnc(N3CCN(C)CC3)c2)cc1-c1ccc(C(=O)NCC2CC2)cc1 [GW775604],0
11,CN1c2ccc(CNc3ccc(F)cc3)cc2-c2c(cnn2C)S1(=O)=O,0
12,CNc1ncnc2[nH]ncc12 [SKF-18355],0
13,COCCNC(=O)c1ccc(-c2cc(C(=O)NC3CC3)cc(F)c2C)cc1 [GW868318],0
14,CCc1ccnc(/C=C/c2n[nH]c3cc(Sc4ccccc4C(=O)NC)ccc23)c1,0
15,CC(C)Oc1ccc2c(-c3ccnc(Nc4ccc(N5CCN(C)CC5)cc4)n3)cnn2n1 [GW696155],92.6
16,c1ccc(-c2cc(-c3c[nH]nc3-c3ccccn3)ccn2)cc1 [GW576604],0
17,Fc1ccc(-c2ncn(CCCN3CCOCC3)c2-c2ccccn2)cc1 [SB-211742],0
